Test results as given in PubChem BioAssay (Tox21).
Inconclusive results are not listed. Activity calls are given as the source filed them. Unless noted, the call rests on the fitted dose curve; in most records, active means well fitted curve in the direction sought with a large enough effect in the repeat runs; inconclusive means weak or mixed curves; inactive means no such curve, though single readings can be large; an effect the other way counts as inactive or inconclusive.

How the values were obtained:
[1] = qHTS assay for small molecule agonists of the p53 signaling pathway (AID 651631; calls by dose curve; further: nearly all actives have a fitted effect of over 15% in size; further: potency means the concentration at half of the fitted maximal effect)
How it was run: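 Read-out is beta-lactamase FRET fluorescence measured 2 h after substrate addition at room temperature, in HCT-116 cells with a p53 response element-driven reporter exposed to compounds for 16 h at 37 °C.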

[2] = qHTS assay for small molecules that induce genotoxicity in human embryonic kidney cells expressing luciferase-tagged ATAD5 (AID 651632); further: nearly all actives have a fitted effect of over 15% in size
How it was run: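 Luminescent reporter readout, HEK293T ATAD5-luc line: 16 hr drug exposure (37C, 5% CO2) followed by Amplite, 30 min RT.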

[3] = qHTS assay for small molecule agonists of the p53 signaling pathway - cell viability (AID 651633; calls by dose curve; further: nearly all actives have a fitted effect of over 30% in size; further: potency means the concentration at half of the fitted maximal effect)
How it was run: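 Viability counter-read: CellTiter-Glo luminescence (30 min, room temperature) in the same p53RE-bla plates. These plates had been exposed to compounds for 16 h at 37 C.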

[4] = qHTS assay for small molecules that induce genotoxicity in human embryonic kidney cells expressing luciferase-tagged ATAD5 - cell viability (AID 651634; calls by dose curve; further: nearly all actives have a fitted effect of over 25% in size; further: potency means the concentration at half of the fitted maximal effect)
How it was run: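 Viability read: CellTiter-Fluor fluorescence, 30 min at 37C. Cells: HEK293T, luciferase-tagged ATAD5. Exposure: 15.5 hr, 37C, 5% CO2, compound or DMSO vehicle.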

[5] = qHTS assay for small molecule disruptors of the mitochondrial membrane potential (AID 720635); further: potency means the concentration at half of the fitted maximal effect
How it was run: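 Mitochondrial membrane potential tracked with Mito-MPS dye, red aggregates (ex 540/em 590 nm) against green monomers (ex 490/em 535 nm). Compound treatment 1 hr at 37C, dye 30 min in HepG2.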

[6] = qHTS assay to test for compound auto fluorescence at 535 nm (green) in HepG2 cells (AID 720675)
[7] = qHTS assay to test for compound auto fluorescence at 460 nm (blue) in HEK293 cells (AID 720678)
How it was run: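 HEK293 cells (2,000 per well, medium with 10% dialyzed FBS) attached for 4-5 hr at 37C, then received compound and stood overnight at 37C, 5% CO2. Blue fluorescence was read at Ex/Em 405/460 nm and expressed relative to triamterene.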

[8] = qHTS assay to test for compound auto fluorescence at 590 nm (red) in HEK293 cells (AID 720679)
How it was run: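 HEK293 cells (2,000/well, medium with 10% dialyzed FBS) attached for 4-5 hr at 37C, received 23 nL compound and were incubated overnight at 37C, 5% CO2. Red fluorescence was then read at 540/590nm Ex/Em, referenced to Rose Bengal sodium.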

[9] = qHTS assay to test for compound auto fluorescence at 590 nm (red) in HepG2 cells (AID 720674)
How it was run: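 Red autofluorescence (Ex/Em 540/590 nm, Rose Bengal sodium equivalents) was measured in HepG2 cells, 2,000 per well in MEM plus 10% FBS, plated overnight at 37 C. Readings were taken 1 hr after adding 23 nL compound or DMSO, at 37 C and 5% CO2.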

[10] = qHTS assay for small molecule disruptors of the mitochondrial membrane potential - cell viability (AID 720634; calls by dose curve; further: nearly all actives have a fitted effect of over 20% in size; further: potency means the concentration at half of the fitted maximal effect)
How it was run: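 HepG2, 1 hr compound, 37 C. ATP luminescence via CellTiter-Glo, 30 min RT, same well as m-MPI.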
On the % scale 0 is the no-effect control and ±100 the full control effect.

ClC/C=C\CCl
inactive: Potency [1] | Potency [2] | Potency [3] | Potency [4] | Potency [5] | Potency [6] | Potency [7] | Potency [8]

CCOC(=O)C1=C(C)NC(C)=C(C(=O)OCC)C1c1ccccc1/C=C/C(=O)OC(C)(C)C
inactive: Potency [2] | Potency [9] | Potency [6] | Potency [7] | Potency [8]
active: Potency [1] 29.8 µM | Potency [3] 29.8 µM | Potency [5] 10.6 µM

O=Cc1ccc(F)cc1
inactive: Potency [2] | Potency [3] | Potency [4] | Potency [10] | Potency [9] | Potency [6] | Potency [7] | Potency [8]

C/C=C/C=N/NC(=O)c1ccncc1
inactive: Potency [2] | Potency [3] | Potency [4] | Potency [5] | Potency [9] | Potency [6] | Potency [7]

c1cc2c3c(c1)ccc1cccc(c13)C2
inactive: Potency [2] | Potency [3] | Potency [4] | Potency [9] | Potency [7] | Potency [8]
active: Potency [5] 62.4 µM

CCCCCCCCCCCCCOP(=O)(O)O
active: Potency [3] 48.6 µM
inactive: Potency [2] | Potency [4] | Potency [10] | Potency [9] | Potency [6]

CCN(CC)CCOC(=O)C1(C2CCCCC2)CCCCC1
inactive: Potency [2] | Potency [3] | Potency [4] | Potency [10] | Potency [8]

CC(C)OC(=O)c1cc(C(=O)OC(C)C)cc([N+](=O)[O-])c1
inactive: Potency [2] | Potency [3] | Potency [4] | Potency [9] | Potency [6] | Potency [7] | Potency [8]

Nc1ncnc2c1ncn2[C@@H]1O[C@H](COP(=O)(O)O)[C@@H](O)[C@H]1O
inactive: Potency [2] | Potency [3] | Potency [4] | Potency [10] | Potency [9] | Potency [6] | Potency [7]

COc1ccccc1OCCNCC(O)COc1cccc2[nH]c3ccccc3c12 (configuration not stated)
active: Potency [5] 23.7 µM
inactive: Potency [2] | Potency [3] | Potency [4] | Potency [6] | Potency [7] | Potency [8]

Brc1ccccc1-c1ccccc1
active: Potency [5] 51.6 µM
inactive: Potency [2] | Potency [3] | Potency [4] | Potency [9] | Potency [6] | Potency [8]

C=C1C(C)(C)[C@@]2(Cl)C(Cl)[C@]1(Cl)C(Cl)(Cl)C2(Cl)Cl (some centres not stated)
inactive: Potency [2] | Potency [4] | Potency [10] | Potency [6] | Potency [7] | Potency [8]
active: Potency [3] 67.3 µM

CCO[Si](CCCSSSSCCC[Si](OCC)(OCC)OCC)(OCC)OCC
inactive: Potency [2] | Potency [3] | Potency [4] | Potency [10] | Potency [9] | Potency [6] | Potency [7] | Potency [8]

COC(=O)CC(C)CCC=C(C)C (configuration not stated)
inactive: Potency [2] | Potency [3] | Potency [4] | Potency [10] | Potency [9] | Potency [7] | Potency [8]

CN(C)CCOC(c1ccccc1)c1ccccc1 (tested in a mixture with another compound)
inactive: Potency [2] | Potency [3] | Potency [4] | Potency [10] | Potency [9] | Potency [6] | Potency [7]

c1ccc(Nc2cccc3ccccc23)cc1
inactive: Potency [2] | Potency [3] | Potency [4] | Potency [9] | Potency [6] | Potency [7] | Potency [8]
active: Potency [10] 54.5 µM

COc1cc(C(=O)NS(=O)(=O)c2ccccc2C)ccc1Cc1cn(C)c2ccc(NC(=O)OC3CCCC3)cc12
active: Potency [3] 5.96 µM | Potency [5] 9.44 µM
inactive: Potency [2] | Potency [4] | Potency [10] | Potency [6] | Potency [7] | Potency [8]

O=C(O)Cc1ccc(OCCNC[C@H](O)c2ccccc2)cc1
inactive: Potency [2] | Potency [3] | Potency [4] | Potency [5] | Potency [9] | Potency [6] | Potency [7]

Cc1cccc(C)c1NC(=O)CN1CCN(CCCC(c2ccc(F)cc2)c2ccc(F)cc2)CC1
inactive: Potency [2] | Potency [3] | Potency [4] | Potency [10] | fluorescence, % of fluorescein control [6] 0.0022% [at 18.6 µM] | fluorescence, % of triamterene [7] 0.0374% [at 18.6 µM] | fluorescence, % of fluorescent control [8] 0.0665% [at 18.6 µM]

O=Nc1ccc(NO)cc1
inactive: Potency [2] | Potency [3] | Potency [4] | Potency [10] | Potency [7] | Potency [8]
active: Potency [5] 50.5 µM

Cc1oc(-c2ccccc2)nc1CCOc1ccc(C[C@H](Nc2ccccc2C(=O)c2ccccc2)C(=O)O)cc1
inactive: Potency [2] | Potency [9] | Potency [6] | Potency [7] | Potency [8]
active: Potency [3] 21.7 µM | Potency [4] 54.5 µM

CCCN(CCc1cccs1)[C@H]1CCc2c(O)cccc2C1
active: Potency [5] 24.8 µM
inactive: Potency [2] | Potency [3] | Potency [4] | Potency [9] | Potency [6] | Potency [7]

CCCCNc1c(C(=O)OCC)c(C)nc2c1cnn2CC
inactive: Potency [2] | Potency [3] | Potency [4] | Potency [9] | Potency [6] | Potency [7] | Potency [8]

O=C1NCN(c2ccccc2)C12CCN(CCCC(c1ccc(F)cc1)c1ccc(F)cc1)CC2
active: Potency [3] 26.6 µM | Potency [4] 26.6 µM | Potency [5] 19.7 µM
inactive: Potency [2] | Potency [9] | Potency [7] | Potency [8]

Oc1ccc(-c2ccccc2)c(Cl)c1
inactive: Potency [2] | Potency [4] | Potency [9] | Potency [7] | Potency [8]
active: Potency [3] 61.1 µM | Potency [5] 8.63 µM

Cc1c(C)n(Cc2ccccc2)c2ccc(C(=O)OCCN(C)C)cc12
inactive: Potency [2] | Potency [3] | Potency [4] | Potency [10] | Potency [9] | Potency [6] | Potency [8]

Nc1cc(Cl)c([N+](=O)[O-])cc1O
inactive: Potency [2] | Potency [3] | Potency [10] | Potency [6] | Potency [7] | Potency [8]
active: Potency [4] 68 µM
